The source of these data is PubChem BioAssay.

A short description of this experiment: sensitizers of A549 cells to miR-34 induction, primary screen, imaging, A549 dox-inducible miR-34, nuclei and caspase counts (AID 1347080). Further: test concentration not given here. As to conditions: A549 miR-34 inducible, Hoechst nuclei count, 48 h; measured here: relative caspase fold change +Dox/-Dox.
Take `N[C@@H](CCC(=O)N[C@@H](CSN=O)C(=O)NCC(=O)O)C(=O)O`: the fold change is 0.986.
In the case of `CCCCC(C)(C)[C@H](O)/C=C/[C@H]1[C@H](O)CC(=O)[C@@H]1CC(=O)CCCCC(=O)O`, the fold change was determined as 1.32.
Turning to `CC(C)=CCC/C(C)=C/CC/C(C)=C/CC[C@]1(C)CCc2cc(O)cc(C)c2O1`, the fold change came out at 1.06.
In the case of `CCCCCCCCCC(=O)CC(=O)N[C@H]1CCOC1=O`, the fold change came out at 0.275.
The figure for `CCCCCCCCCCCCCCCCOC[C@H](COP(=O)([O-])OCC[N+](C)(C)C)SC(C)=O` is 0.945; for `CCCCC[C@@H](O)CC[C@H]1[C@H](O)CC(=O)[C@@H]1CCCCCCC(=O)O` it is 1.47.
For the compound `CCCCCC/C=C/C=C\CCCCCCCC(=O)O`, the fold change came to 0.691.
In the case of `CCNC1=N[C@@H]2[C@@H](O)[C@H](O)[C@@H](CO)O[C@@H]2S1`, the fold change was 1.7.
The figure for `C[C@@H](O)CCC[C@@H](O)/C=C/[C@@H]1[C@@H](CCCCCCC(=O)O)[C@@H](O)C[C@H]1O` is 1.31; for `CCCCCC#CCC#CCC#CCCCCCCC(=O)O` it is 0.33; for `CCCCC(C)(C)[C@H](O)/C=C/[C@H]1CCC(=O)[C@@H]1C/C=C\CCCC(=O)O` it is 1.01.
Consider `COc1ccc2c(c1)c(CC(=O)NCCc1ccccc1)c(C)n2C(=O)c1ccc(Cl)cc1`, for which the fold change worked out at 0.638.
The figure for `CCCCC/C=C\C/C=C\C/C=C\CCCCCCC(=O)OCC` is 0.794; for `O=C(O)CCC/C=C\C[C@@H]1[C@@H](CC[C@@H](O)CCc2cccc(C(F)(F)F)c2)[C@H](O)C[C@@H]1O` it is 1.34.
As for `O=Cc1cccc2[nH]ccc12`, the fold change is 0.821.
For `CCCCCCCCCCCCC/C=C/[C@@H](O)[C@H](CO)NC(=O)CCCCC`, the fold change was found to be 0.834.
For the compound `CCCCC[C@H](O)/C=C/[C@H]1[C@H](O)CC(=O)[C@@H]1C/C=C\CCCC(=O)OC`, the fold change amounted to 1.71.
`CCCCCCC(Sc1nc(Cl)cc(NCc2ccc(-c3ccccc3)cc2)n1)C(=O)O` (stereo not given): the fold change was 1.34.
Consider `C[C@@H]1C[C@H]2O[C@@H]2/C=C\C=C\C(=O)Cc2c(Cl)c(O)cc(O)c2C(=O)O1`, for which the fold change came out at 1.3.
As for `CCCCC[C@H](O)/C=C/[C@@H]1[C@H]2C[C@H](CCCCC(=O)O)O[C@H]2C[C@H]1O`, the fold change was found to be 1.41.
For the compound `CC(=O)OCC(=O)[C@@]12N=C(C)O[C@@H]1CC1C3CCC4=CC(=O)C=C[C@]4(C)C3[C@@H](O)C[C@@]12C` (stereo not given in full), the fold change is 0.993.
For the compound `N=C(N)SCCC[C@H](N)C(=O)O`, the fold change came out at 0.775.
Turning to `CCCCC[C@H](O)/C=C/[C@H]1[C@H](O)CC(=O)[C@@H]1C/C=C\CCCC(=O)OCC(O)CO` (stereo not given in full), the fold change stood at 0.932.
Turning to `CCCCC/C=C\C=C1\C(=O)CC[C@@H]1C/C=C\CCCC(=O)O`, the fold change worked out at 0.792.
Consider `CCCCCCCCCCCCCCCC(=O)N[C@H](C)CO`, for which the fold change worked out at 0.934.
Regarding `CCCCCCCC/C=C\CCCCCCCC(=O)Nc1c(C(C)C)cccc1C(C)C`, the fold change worked out at 0.853.
As to `O=P(O)(O)OC1[C@@H](O)[C@H](O)C(O)[C@H](O)[C@@H]1O` (stereo not given in full), the fold change came out at 0.602.
In the case of `O=C(CCCC[C@@H]1SC[C@@H]2NC(=O)N[C@@H]21)NCCCC[C@H](NC(=O)CCN1C(=O)C=CC1=O)C(=O)O`, the fold change worked out at 0.469.
In the case of `CCCCCCCCCCCCCCCCCCCCCC(=O)NCCO`, the fold change was found to be 0.641.
`C[C@@H](C(=O)O)c1ccc(-c2ccccc2)c(F)c1`: the fold change came to 0.615.
In the case of `CCCCC[C@H](O)/C=C/[C@H]1[C@H](O)CC(=O)[C@@H]1C/C=C\CCCC(=O)NCCO`, the fold change is 1.44.
In the case of `[C-]#[N+]c1cc(-c2ccncc2)c(C)[nH]c1=O`, the fold change came out at 1.32.
In the case of `CCCCC[C@H](O)/C=C/[C@@H]1[C@@H](C/C=C\CCCCCC(=O)O)[C@@H](O)C[C@H]1O`, the fold change worked out at 0.899.
In the case of `CCCCC/C=C\C/C=C\CCCCCCCC(=O)OCC`, the fold change is 0.749.
Regarding `CCCCc1ccc(N=CNO)c(C)c1`, the fold change was 0.762.
With `O=C(O)CCC/C=C\C[C@@H]1[C@@H](/C=C/[C@@H](O)Cc2ccccc2)[C@H](O)C[C@@H]1O`, the fold change amounted to 1.42.
In the case of `CC(C)(CCCCCCCCCCC(C)(C)CC(=O)O)CC(=O)O`, the fold change turned out to be 0.985.
Turning to `CCCCC[C@H](O)/C=C/[C@@H]1[C@H]2CC(CCCCC(=O)O)O[C@H]2C[C@H]1O` (stereo not given in full), the fold change stood at 1.39.
Consider `O=S(=O)(NO)c1ccccc1`, for which the fold change came out at 0.412.
`CCCC1([C@@H](O)C/C=C/[C@H]2C(O)CC(=O)[C@@H]2CCCCCCC(=O)OC)CCC1` (stereo not given in full): the fold change was 1.54.
